The list is a sample of the results.
aSyn 5UTR act = Activators via SNCA 5'UTR binding, MLPCN; AID 1814, 2009; activity score, % (tested at 7.5 µM), hits read low; actives 7.1% (n = 300,000); alpha-synuclein 5'UTR reporter, activators screen; in the data active = activity score below about -60%
* hit, by the source's call.

SMILES | aSyn 5UTR act
COc1cc(/C=N/Nc2ccc3ccccc3c2)ccc1OC(=O)c1ccco1 | -76*
C/C(=N\N=c1/sc2ccccc2n1C)c1ccc(N2CCOCC2)cc1 | -132*
O=C(OCc1nc2ccccc2s1)c1ccccc1O | -137*
Brc1ccc(-c2nc(-c3ccccn3)no2)o1 | 80
CCCc1cc(=O)n2[nH]cc(-c3ccc(Cl)cc3)c2n1 | 71
C=CCN(C(=O)C1CSC2(C)CCC(=O)N12)c1nc(-c2ccccc2)cs1 (stereo unspecified) | -68*
COc1ccc(NC(=O)c2cccnn2)cc1 | -97*
CC1CCC(NC(=O)C2CCN(c3c4c(nc5ncnn35)CCC4)CC2)CC1 (stereo unspecified) | -65*
O=C(Nc1ccc(Cl)cc1Cl)NC1CCCC1 | -74*
Cc1nc2ccc(NC(=O)Cc3ccsc3)cc2s1 | -108*
O=C(Nc1ccc(Cl)cc1Cl)C1=Cc2ccccc2OC1 | -192*
COc1ccc(C(=O)N[C@H](C(=O)Nc2nc3c(s2)CCCC3)C(C)C)cc1 | -201*
C/C(=N\Nc1ccc(Cl)cc1)c1ccccn1 | -138*
O=C1NC(c2ccccc2Cl)=N/C1=C/c1ccco1 | -142*
O=C(Nc1ccccc1)Nc1ccc(Nc2ccccc2)cc1 | -111*
Clc1nnc(N/N=C/c2ccccc2)c2ccccc12 | -268*
N#Cc1cc(C#N)c(N2CCN(c3cccc(Cl)n3)CC2)nc1N | -85*
CC(C)C(=O)NC(c1cccc([N+](=O)[O-])c1)c1ccc2cccnc2c1O (stereo unspecified) | 91
CCOC(=O)Cc1csc(NC(=O)c2ccc(Cl)s2)n1 | -119*
CC(C)c1cc(CNC(=O)CCc2nnc(CCCc3ccccc3)o2)on1 | -77*
O=C1c2ccccc2-c2nc3ccccc3nc21 | -182*
O=C(CSc1nnc(-c2ccc(O)cc2)o1)Nc1ccccc1 | -100*
Cc1c(Br)c(O)c(Br)c(O)c1/C=N/n1c(-c2ccccc2)n[nH]c1=S | 62
COC(=O)c1c(NC(=O)c2ccc(OC(C)C)cc2)sc2c1CC(C)(C)NC2(C)C | 103
O=C(NC(=S)NCC1CCCO1)c1ccc(Cl)cc1 (stereo unspecified) | -106*
SMILES | aSyn 5UTR act
O=C(Nc1ccc2c(c1)OCCO2)c1c(F)cccc1F | -122*
Oc1[nH]c2ccccc2c1N=Nc1cccc(Cl)c1 | -87*
Cn1nc(-c2ccccn2)nc2c(=O)n(C)c(=O)nc1-2 | 94
Cc1cc(C)n2nc(-c3ccc(Cl)cc3)cc2n1 | -129*
CCNc1nc(-c2ccc(Cl)cc2)cs1 | -169*
CC1Cc2cc(-c3csc(N)n3)ccc2O1 (stereo unspecified) | -95*
COc1ccc(/C=C/C(=O)c2ccc(Cl)s2)cc1O | -147*
Cc1ccc(-n2c(C)cc(/C=C3\SC(=O)NC3=O)c2C)cc1 | -174*
c1ccc2c(c1)CC(N1CCCCC1)c1ccccc1S2 (stereo unspecified) | 90
CCN(CC)c1nc(C)nc2c1cnn2CCc1ccccc1 | -185*
CC(=O)Nc1nc(C)c(-c2nc3ccc([N+](=O)[O-])cc3[nH]2)s1 | -81*
O=C(COc1ccccc1[N+](=O)[O-])Nc1cccnc1 | -72*
COc1cccc(C(=O)Nc2ccc(C(=O)c3ccccc3)cc2)c1 | -94*
COc1ccc(Nc2cc(Nc3ccccc3)ncn2)cc1 | -81*
COC(=O)c1sc(NC(=O)/C=C/c2ccc(C)cc2)nc1C | -71*
O=C(Nc1nc(-c2nc3ccccc3s2)cs1)C1COc2ccccc2O1 (stereo unspecified) | -136*
O=C(O)c1ccc(-c2nnc(-c3cccc(Br)c3)o2)cc1 | -202*
Cc1sc2nc3ccc(NCc4ccco4)nn3c(=O)c2c1C | -119*
CCC(C)c1ccc(NC(=O)Nc2cnccn2)cc1 (stereo unspecified) | -188*
CC(C)(C)c1cc(Cl)c(O)c(NC(=S)NC(=O)c2cccnc2)c1 | 80
C/C(=N\n1nnnc1Nc1ccccc1)c1ccc(N)cc1 | -124*
COc1cc(CNC(=O)c2cccc(COc3ccc(Cl)cc3)c2)cc(OC)c1 | -77*
O=C(COC(=O)c1cccs1)c1ccc2c(c1)OCCO2 | -176*
Cc1ccc(O)c(N=NC2=C(O)CC(C)(C)CC2=O)c1 | 65
COc1cc(CNc2ccc3[nH]c(=O)[nH]c3c2)ccc1OCc1ccccc1 | -86*
SMILES | aSyn 5UTR act
COc1ccc(NC(=O)c2ccc(Oc3ncccn3)cc2)cc1 | -84*
Clc1ccc(-n2ncc3c(NCc4cccnc4)ncnc32)cc1Cl | -87*
Nc1nc(N)nc(COc2ccccc2)n1 | -106*
CSc1nc(O)c(/C=C2\C=Nc3ccccc32)[nH]1 | -221*
O=C(c1ccc([N+](=O)[O-])o1)N1CCc2ccccc21 | -190*
O=[N+]([O-])c1cccc(/C=N/Nc2ccccn2)c1 | -230*
CCc1nnc(NC(=O)CSc2ccc(-c3nc4ccc(C)cc4[nH]3)cn2)s1 | -159*
Cc1cc(=O)oc2cc(OCC(=O)Nc3ccc(N4CCC(C)CC4)cc3)ccc12 | -70*
CCc1cc2c(=O)c(-c3ccc4c(c3)OCCO4)coc2cc1OS(C)(=O)=O | -116*
Cc1c(Cl)cccc1NC(=O)c1cccc(OC(F)F)c1 | -76*
Cc1ccc(Cl)c(OCC(=O)Nc2cccnc2)c1 | -116*
CC(C)C(=O)Nc1nc(-c2ccccc2)ns1 | -182*
N#Cc1nc(-c2cccs2)oc1NCCc1ccccc1 | -111*
Cc1c(NC(=O)c2ccc(C(C)(C)C)cc2)cccc1[N+](=O)[O-] | -133*
CN=c1scc(-c2ccccc2F)n1/N=C(\C)c1cccnc1 | -163*
CCCCOC(=O)c1ccc(NC(=O)/C=C/c2cccs2)cc1 | -88*
OCC#CCSc1nnc(-c2ccc(Br)cc2)o1 | -87*
O=C1S/C(=C\C=C\c2ccco2)C(=O)N1c1ccc(O)cc1 | -245*
O=C(CNC(=O)c1ccco1)Nc1ccc(Br)cc1 | -142*
O=C(Nc1ccc(N2CCOCC2)c(Cl)c1)c1ccc(Br)o1 | -253*
Cc1cccc(Nc2nnc(SCC(=O)Nc3ccccc3[N+](=O)[O-])s2)c1C | -90*
O=C(NCCNc1ccccc1[N+](=O)[O-])c1cc(F)c(F)cc1Cl | -93*
COc1ccc(C(=S)N2CCOCC2)cc1OS(=O)(=O)c1ccccc1[N+](=O)[O-] | -70*
Cc1ccc(NC(=O)COC(=O)c2cccc3c2C(=O)c2ccccc2C3=O)c(C)c1 | 52
CCCC(=O)c1ccc(N2CCCCC2)c(F)c1 | -126*
SMILES | aSyn 5UTR act
O=C(O)c1ccc(-c2nnc(-c3ccccc3)o2)cc1 | -78*
Cc1cccnc1NC(=O)c1cc2ccccc2oc1=O | -200*
Cn1cccc1C(=O)NCCc1ccc(Cl)cc1 | -162*
CCCCOc1ccc(-n2nc(C)cc2C)nn1 | -72*
CC(=O)c1c(C)[nH]c(C(=O)CSc2nnc3ccccn23)c1C | -85*
Cc1nnc(NC(=O)C2COc3ccccc3O2)s1 (stereo unspecified) | -118*
COc1ccc(C#Cc2ccc3c(c2)c(=O)c2ccccc2n3C)cc1 | -125*
CCOC(=O)C1=NN(C(=O)c2cccc(Br)c2)C(O)(C(C)(C)C)C1 (stereo unspecified) | 105
COC(=O)CN(C)C(=O)c1ccc2nc(Cc3cccc(Cl)c3)oc2c1 | -109*
Cc1nc2sc(-c3ccccc3)cc2c(=O)n1/N=C/N(C)C | -156*
